Measured values reported in PubChem BioAssay AID1240 (Sanford-Burnham Center for Chemical Genomics, 2008).
Out of some 50,000 compounds screened, about 800 (1.6%) showed an effect of 50% or more. Many of the other results were omitted from the sample, so strong results are more common in it than they were.

What follows are compounds tested against Bcl-2-like protein 10 (Homo sapiens) (UniProt Q9HD36) (assay: TR3 peptide-Bcl-B binding displacers, biochemical primary FP assay, phenotype converters (AID 1240;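 note: 0% = Bcl-B with tracer peptide and DMSO and 100% = tracer peptide lacking Bcl-B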)). Conditions: GST-Bcl-B / FITC-TR3 peptide fluorescence polarization; stronger effect = higher value; compound at 3.75 mg/L.
Chain of Bcl-2-like protein 10 (Homo sapiens) (Q9HD36 whole entry, looked up): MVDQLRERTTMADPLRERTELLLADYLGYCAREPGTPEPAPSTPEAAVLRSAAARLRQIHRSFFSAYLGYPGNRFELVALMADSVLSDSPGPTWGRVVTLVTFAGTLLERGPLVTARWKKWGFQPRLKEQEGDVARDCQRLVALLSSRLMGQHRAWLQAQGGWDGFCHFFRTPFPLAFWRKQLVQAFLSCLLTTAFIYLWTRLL

SMILES | displacement
O=C(Nc1ccc2oc(-c3ccccc3)nc2c1)c1ccncc1 | -3.2%
O=C(c1ccccc1)N1CCN(Cc2cccc(Oc3ccccc3)c2)CC1 | -8.8%
O=C(/C=C/c1ccccc1)Nc1ccc(O)c(-c2nc3ccccc3o2)c1 | -3.2%
O=C(Nc1ccc(-c2nc3ccccc3c(=O)o2)cc1)c1cccc([N+](=O)[O-])c1 | -5.5%
O=c1c(-c2ccccc2)[n+]([O-])c2ccccc2n1O | 21.7%
COc1ccc(C2=C/C(=C/c3ccc(OC)c(OC)c3)C(=O)O2)cc1 | 154%
Cc1cc(C)cc(N2C(=O)NC(=O)/C(=C\c3ccc(Cl)cc3)C2=O)c1 | 16.4%
Cc1ccc(N2C(=O)c3ccc(C(=O)O)cc3C2=O)c(C)c1 | 1.6%
CCOC(=O)C1=C(c2ccccc2)N=c2s/c(=C\c3cccc(O)c3)c(=O)n2C1c1cccc(OC)c1OC (configuration not stated) | 7.6%
O=C(Nc1ccc(Cl)cn1)c1ccc(-c2ccc([N+](=O)[O-])cc2)o1 | 13.9%
CCC(C)c1ccccc1OCCn1cc(/C=C2/SC(=S)NC2=O)c2ccccc21 (configuration not stated) | 128%
CCOC(=O)C1=C(O)/C(=C/c2ccc(-c3ccccc3)cc2)SC1=Nc1ccc(OC)cc1 | -6%
CN(C)c1ccc(/C=N/NC(=O)CNC(=O)c2ccc(F)cc2)cc1 | 2.3%
CCc1ccccc1N1C(=O)CC(Sc2nc(C)cc(C)n2)C1=O (configuration not stated) | 10.8%
Cc1ccc(C(=O)Nc2cccc3ccccc23)o1 | 16.6%
C#CCn1cc(/C=C2\C(=O)NC(=O)N(c3ccc(Br)c(C)c3)C2=O)c2ccccc21 | 6.2%
O=C(Cn1c2ccccc2c(=O)c2ccccc21)N/N=C/c1cc([N+](=O)[O-])ccc1N1CCCCC1 | -6.8%
CCOC(=O)c1cc2n(c1N(C(C)=O)C(C)=O)-c1ccccc1C2=O | -4.9%
Cc1cc(/C=C2/SC(=O)NC2=O)c(-c2ccccc2)n1-c1ccccc1 | -9.6%
COc1ccc(N2C(=O)c3cccc4c(N5CCNCC5)ccc(c34)C2=O)cc1 | 37.2%
Cc1cccc(-n2c(CCN3C(=O)c4ccccc4C3=O)nc3ccccc3c2=O)n1 | -0.9%
CCOc1ccc(Br)cc1/C=N\NC(=O)c1cc(C)[nH]n1 | -2.6%
COc1cccc2c1NC(c1ccc(Cl)cc1)C1CC=CC21 (configuration not stated) | 9.1%
COc1cc(NC(=O)c2ccc(-c3ccc(Cl)cc3)o2)ccc1NC(=O)c1ccco1 | -6.5%

SMILES | displacement
O=C1NC(=Nc2cccnc2)S/C1=C\c1ccc(F)cc1 | 3.5%
CC(=O)NC1=NC(=O)/C(=C\c2ccc(N(C)C)cc2)S1 | -23.2%
COC(=O)C1=C(C)N(c2cc(C)cc(C)c2)/C(=C\c2sccc2C)C1=O | 27%
O=C1/C(=C/Nc2ccccc2NS(=O)(=O)c2ccc([N+](=O)[O-])cc2)CCc2ccccc21 | 8.1%
COc1cc(C(=O)Nc2ccc(Br)cn2)cc(OC)c1OC | -1.3%
O=[N+]([O-])c1cnc(-c2ccccc2)nc1 | -3.2%
O=C1NC(=S)NC(=O)C1=Cc1ccc(Oc2ccc([N+](=O)[O-])cn2)cc1 | 10.5%
CCOc1ccc(/C=C2/SC(=S)N(CN3CCOCC3)C2=O)cc1 | 8.8%
COc1ccc([N+](=O)[O-])cc1-c1ccc(/C=C2\C(=O)NC(=O)N(c3cc(C)cc(C)c3)C2=O)o1 | 92.6%
Cc1ccc(C(=O)/C=C/Nc2ccc(Cl)c(Cl)c2)cc1 | 126%
Cc1nc2cc(-c3ccc(F)cc3)[nH]n2c(=O)c1C | -7.3%
CC1(C)CC(=O)C2=C(C1)Nc1ccccc1NC2c1cccc(Br)c1 (configuration not stated) | 2.4%
COc1ccc(OC)c(/C=C2\NC(=S)N(c3ccccc3)C2=O)c1 | 62.3%
O=c1c2ccccc2nc(/C=C/c2cccc([N+](=O)[O-])c2)n1Cc1ccccc1 | 12.9%
O=c1[nH]c(=O)n(-c2ccc(Br)cc2)c(O)c1C=C1C=CC=N1 | 123%
COc1ccc(N2C(=O)NC(=O)/C(=C/c3ccc(Sc4ccc(C)cc4)o3)C2=O)cc1 | 125%
COc1cccc(-c2csc(/C(C#N)=C/c3sccc3C)n2)c1 | -8.9%
CSc1ccc(/C=N\NC(=O)c2cnccn2)cc1 | 109%
CCOC(=O)C1=C(C)N=c2s/c(=C/c3cccc([N+](=O)[O-])c3)c(=O)n2C1c1ccccc1Cl (configuration not stated) | 10.2%
COc1cc(/C=C2/SC(=S)NC2=O)ccc1OCc1ccc(I)cc1 | -8.4%
O=C(Nc1ccc2c(c1)Cc1ccccc1-2)c1cc2ccccc2o1 | 134%
CCOC(=O)C1=C(C)NC(=O)/C1=C\c1cccs1 | 108%
CCOc1cccc(N2C(=O)NC(=O)/C(=C\c3ccc(Sc4ccccc4)o3)C2=O)c1 | 4%
CC(C)COc1ccc(C(=O)Nc2ccc(Cl)cc2)cc1 | 13.1%

SMILES | displacement
Cc1cccc(NC(=O)c2cc3c(ccc4ccccc43)oc2=O)n1 | -7%
COC(=O)c1ccc(-n2ncnc2-c2ccc(Br)cc2)cc1 | -5.4%
Cc1ccc(C2=NC(=O)/C(=C/c3ccc4c(c3)OCO4)S2)cc1 | 0.5%
CCOC(=O)C1=C(C)N=c2s/c(=C\c3ccccc3F)c(=O)n2C1c1ccc(OC)c(OC)c1 (configuration not stated) | 6.3%
COc1cccc2cc(-c3nc(-c4ccc(Cl)c(Cl)c4)cs3)c(=O)oc12 | 0.1%
Cc1cc(N2C(=O)NC(=O)/C(=C\c3ccc(N4CCOCC4)o3)C2=O)ccc1Br | -33.9%
O=C1C(=O)N(c2nncs2)C(c2ccc(F)cc2)/C1=C(\O)c1ccccc1 (configuration not stated) | 13.6%
CCOC(=O)C(=CNCCC(=O)O)C(=O)OCC | 14.6%
CCSc1nc2ccccc2n1Cc1ccc(OC)c([N+](=O)[O-])c1 | 10.5%
Cn1nnnc1SCC(=O)Nc1ccc2c(c1)oc1ccccc12 | 87%
Cc1ccc(C)c(NC(=O)C2C3C4CCC(C4)C23)c1 (configuration not stated) | -7.2%
O=c1n(Cc2ccccc2Cl)c2cc(N3CCOCC3)c([N+](=O)[O-])cc2n1Cc1ccccc1Cl | -9.7%
CCN1C(=O)c2cccc3c(NC(=O)c4ccc(C(=O)c5ccccc5)cc4)ccc1c23 | 101%
Nc1c(C(=O)c2ccc(Cl)cc2)sc2nc(-c3ccccc3)ccc12 | -3.6%
O=C(O)CCC(=O)Nc1ccc(F)cc1 | -7.3%
COc1ccccc1NC(=O)c1c(NC(=O)Cc2ccccc2)sc2c1CCCCC2 | 9.3%
CCOc1ccccc1NC(=O)CN1C(=O)/C(=C\c2cc(OC)c(OC)c(OC)c2)SC1=S | 36.8%
O=C(Cn1c2ccccc2c(=O)c2ccccc21)N/N=C/c1cc([N+](=O)[O-])ccc1N1CCCC1 | 73.6%
CCN(CC)Cc1c(O)ccc2c(-c3ccccc3)cc(=O)oc12 | -8.3%
O=C1c2c(Cl)ccc(Cl)c2C(=O)N1c1ccccc1O | 9.8%
COc1cc(OC)cc(C(=O)O/N=C(\c2ccncc2)c2ccc([N+](=O)[O-])cc2)c1 | 10.5%
O=C1NC(=O)N(c2ccccc2)C(=O)/C1=C\c1ccc(-c2ccc(F)cc2)o1 | 137%
CC1=C(C(=O)OC(C)C)C(c2ccccc2)N2C(=O)CCSC2=N1 (configuration not stated) | 61.6%
CCN(CC)CCN1C(=O)C(O)=C(C(=O)/C=C/c2ccccc2)C1c1ccc(Br)cc1 (configuration not stated) | 11.4%
